An excerpt weighted towards active compounds, which were near 12% of everything screened.
Pf growth 48h = inhibits P. falciparum growth in the first generation, 48 h; 310,000 tested, 5.9% active; Potency, µM (titrated, usually from 28.7 µM), hits mostly inhibitors; P. falciparum luciferase growth in erythrocytes, 48 h
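Here the parasites carry a stable luciferase gene and grow inside erythrocytes in Albumax-based RPMI medium with compound for one erythrocytic cycle. Activity is scored as loss of luminescent signal.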
Pf growth 96h = P. falciparum growth inhibition at 96 hour, primary screen for plastid delayed-death inhibitors; P. falciparum luciferase reporter growth, 96 h; Potency, µM (doses to about 28.7 µM), most hits filed as inhibitors; 320,000 tested, 6.9% active
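96 h incubation, 37 C, 5% CO2, of luciferase-reporter P. falciparum-infected RBCs (2% hematocrit, 0.05% parasitemia final) with test compounds; endpoint luminescence.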
NS1 function inh = influenza NS1 inhibition; Potency, µM (top dose mostly 46.1 µM); 270,000 tested, 0.4% active; AID 2326; calls by dose curve; further: actives are rising curves; nearly all actives have a fitted effect of over 50% in size
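Compounds were scored for reversing the slow growth caused by influenza A NS1 in S. cerevisiae, measured by optical density at 600 nm. Assay medium contained 2% galactose at pH 6.0; NS1-free yeast of the same strain were the positive control.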
HCV inh = HCV inhibition; Huh7.5.1 HCVcc-Cre infection, luciferase reporter, 44 h; AID 651820; Potency, µM (highest dose often 41.8 µM), usual class: inhibitors; 340,000 tested, 3.4% active
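Infectious HCV cell culture screen: compound-treated cells (1,000/well, pre-plated 4 h) are infected with HCVcc-Cre at roughly 0.5 moi and grown 44 h. Infection is quantified by luciferase signal after 15 min substrate incubation at room temperature.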
AMA1-RON2 inh = disrupts binding of P. falciparum AMA1 to RON2. AlphaScreen AMA1-biotinylated RON2 peptide binding. Potency, µM (top dose mostly 58.2 µM), actives largely listed as inhibitors. 360,000 tested, 0.2% active; further: nearly all actives have a fitted effect of over 45% in size
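AMA1 (3D7) with his tag at 25 nM final met compounds first, then biotinylated RON2 peptide at 25 nM; detection used donor plus acceptor beads, 10 µg/mL apiece, read by AlphaScreen after 30 min at room temperature.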
SARS PLP yeast = SARS-CoV PLP inhibition in yeast; S. cerevisiae expressing SARS-CoV PLpro, growth rescue; Potency, µM (doses to about 32.9 µM), hits mostly activators; 330,000 tested, 0.19% active; calls by dose curve; further: nearly all actives have a fitted effect of over 55% in size
Numbers stand for hits; . = inactive; ? = inconclusive; / = not tested or not shown; [ ] = dose if it differs, or a comment. Unless noted, the call rests on the fitted dose curve; in most records, active means well fitted curve in the direction sought with a large enough effect; inconclusive means small, poorly fitted or top-dose-only effect, or another doubt; inactive means no such curve, though single readings can be large; an effect the other way counts as inactive or inconclusive.

SMILES | Pf growth 48h | Pf growth 96h | NS1 function inh | HCV inh | AMA1-RON2 inh | SARS PLP yeast
O=C(NC(=S)Nc1ccccc1N1CCCCC1)c1ccc(F)cc1Cl | 12µM | ? | . | / | . | .
C#CCOCCOCCOCCNc1nc(N2CCN(C(=O)CCCCCCCCCCNC(=O)[C@H](CCCCN)n3cc(CCO)nn3)CC2)nc(N2CCN(C(=O)CCCCCCCCCCNC(=O)[C@@H]([C@H](C)O)n3cc(C)nn3)CC2)n1 | 0.294µM | ? | / | . | . | .
COc1cccc2sc(Nc3nc4ccc(NC(C)=O)cc4s3)nc12 | ? | ? | ? | 4.5µM | . | .
N#Cc1ccccc1NC(=O)COC(=O)CSc1nc2ccccc2o1 | . | 1µM | . | . | . | .
CC(C)C(NC(=O)c1ccc(C(C)(C)C)cc1)C(=O)Nc1ccc(N2CCOCC2)cc1 (stereo unspecified) | 13µM | ? | / | . | . | .
CC(=O)c1c(C)c(C)c2n1CCn1c(C)ccc1-2 | ? | ? | . | ? | . | .
CC(=O)c1cccc(NC(=O)Nc2cnn(Cc3ccc(Cl)cc3Cl)c2)c1 | / | 9.3µM | . | . | . | .
NC(=O)c1ccc(N=Cc2c(O)n(Cc3ccco3)c(=O)[nH]c2=O)cc1 | . | . | . | . | . | .
CCc1noc(C)c1C(=O)OCC(=O)NC(C)c1ccccc1 (stereo unspecified) | . | . | / | . | . | .
COc1ccc(C(CNC(=O)c2cccc(S(=O)(=O)N3CCCCC3)c2)N2CCCC2)cc1 (stereo unspecified) | ? | 10µM | / | ? | . | .
CN(CC(=O)Nc1ccccc1C(F)(F)F)C(=O)c1cc([N+](=O)[O-])ccc1N1CCOCC1 | . | . | . | . | . | .
COc1ccccc1NC(=O)c1cccnc1 | . | . | . | . | . | /
Cc1ccc(CCNC(=O)C2CCN(S(=O)(=O)c3ccc4c(c3)NC(=O)C(C)S4)CC2)cc1 (stereo unspecified) | ? | ? | . | 6.3µM | . | .
CCOc1ccccc1NC(=O)Nc1ccc2c(c1)CCC2 | . | ? | . | 13µM | . | .
CCc1cc(=O)oc2c3c(cc(OCC(=O)NCCN4CCOCC4)c12)OC(C)(C)CC3 | ? | 9.3µM | . | ? | . | .
CCCCNS(=O)(=O)c1ccc(Br)cc1N1CCC[C@H]1CO | / | / | / | . | . | .
Nc1c(Cl)ncnc1NCCc1ccc(O)cc1 | . | . | . | 6.31µM | . | .
O=C(NCCN1CCOCC1)C(Sc1ccccc1)c1ccccc1 (stereo unspecified) | . | . | . | . | . | .
CCOc1ccccc1NC(=O)CSc1nnc(CNC(=O)c2c(F)cccc2Cl)o1 | . | . | . | ? | . | .
CCC1CCc2sc(C(=O)NNC(=O)c3ccncc3)cc2C1 (stereo unspecified) | . | . | / | . | . | /
Fc1cnc(Cl)nc1NC1CCCCC1 | . | 4.65µM | . | . | . | .
CCCCS(=O)(=O)N1CCC(C(=O)Oc2ccccc2OC)CC1 | . | . | . | . | . | .
CC(C)C(NCC(=O)Nc1ccccc1C(=O)NC1CC1)c1ccccc1 (stereo unspecified) | / | / | / | . | . | ?
Cc1cccc(CSc2nnc([C@@H]3CCCN3)o2)c1 | . | . | . | . | . | .
COCCn1nnnc1C(C(C)C)N1CCOCC1 (stereo unspecified) | . | 8.3µM | . | . | . | .
SMILES | Pf growth 48h | Pf growth 96h | NS1 function inh | HCV inh | AMA1-RON2 inh | SARS PLP yeast
C=CCSC1=N/C(=C\c2ccc(C(=O)O)cc2)C(=O)S1 | . | . | . | . | . | .
COc1ccc(CN(C)C[C@@H]2OCc3cnnn3CCCC(=O)N([C@H](C)CO)C[C@H]2C)cc1 | / | / | / | / | . | /
COc1ccc(CN(CCC#N)CCC2(c3ccccc3)CC(C)N(C)CC2C)cc1OC (stereo unspecified) | ? | ? | . | . | . | .
CCOC(=O)Cc1nnc(NC(=O)C23CC4CC(CC(C4)C2)C3)s1 | 13.1µM | ? | . | . | . | .
O=C(NCCCN1CCOCC1)C(Sc1ccccc1)c1ccccc1 (stereo unspecified) | . | 7.4µM | . | . | . | .
CC(=O)c1c(C)[nH]c(C(=O)OC(C)C(=O)Nc2ccc(C)c(S(=O)(=O)N3CCOCC3)c2)c1C (stereo unspecified) | 9.3µM | 5.2µM | / | . | . | .
CC(C)(O)C#CC#CCN1CCOCC1 | . | 10.4µM | . | . | . | .
CN(C)S(=O)(=O)c1cccc(COc2ncnc3c(Cl)cc(Cl)cc23)c1 | . | . | . | . | . | .
CCOC(=O)c1c(NC(=O)COC(=O)c2ccccn2)sc(C)c1C | . | . | / | . | . | .
Nc1ncc(S(=O)(=O)c2ccc([N+](=O)[O-])cc2)s1 | / | / | / | . | . | /
CCCCNC(=O)C1(C)CCCCN1C(=O)c1ccc(C)c(F)c1 (stereo unspecified) | / | / | / | / | . | /
Cc1cc2cc(CNC(=O)NC3CCCCC3)ccc2[nH]1 | ? | / | ? | . | . | .
CSc1nc(C)cc(OCC(=O)N/N=C/c2ccccc2O)n1 | . | ? | . | 6.3µM | .[11.6 µM] | .
CC1CN(C(=O)CCC(=O)NCc2ccccc2Cl)c2ccccc2S1 (stereo unspecified) | . | 8.3µM | . | . | . | .
O=C(NCc1ccccc1C(F)(F)F)C1CCC(=O)N(C2CC2)C1 (stereo unspecified) | . | . | . | . | . | ?
Cc1ccc2nc(-c3ccccc3)cc(C(=O)N3CCN(c4ccccc4O)CC3)c2c1 | 10µM | ? | / | . | . | .
COc1ccc(C(O)(CCC(C)C)C(CN2CCOCC2)c2ccccc2)cc1 (stereo unspecified) | 1.65µM | . | . | ? | . | .
CCOC(=O)Cc1cc(=O)n2[nH]cc(-c3ccc(Cl)cc3)c2n1 | . | . | . | . | . | .
CN(C)S(=O)(=O)c1cccc(NC(=S)NNC(=O)c2cc3ccccc3cc2O)c1 | ? | ? | / | ? | . | 4.47µM
CCN(CC(=O)Nc1ccccc1C(F)(F)F)C(=O)c1ccc2c(c1)NC(=O)C(C)S2 (stereo unspecified) | / | / | / | / | . | /
CC(=O)Nc1cccc(-c2ccnc3c2CC(C(=O)NCc2ccc(F)c(F)c2)O3)c1 (stereo unspecified) | / | / | / | / | . | /
Cn1c(-c2nonc2N)nc2ccccc21 | . | 10.4µM | . | . | . | .
CCCNc1nc(-c2ccccc2)c(C(=O)OCC)cc1C#N | 11.7µM | . | . | 3.16µM | . | .
CCn1c(SCC(=O)c2ccc(C)cc2)nnc1-c1ccoc1C | . | 15µM | . | . | . | .
Brc1ccc(N/N=C(/N=Nc2nn[nH]n2)c2ccccc2)cc1 | 3.29µM | 1.85µM | . | 5.62µM | . | ?
CC1(C(O)(C#CC[N+]2(C)CCCCC2)c2ccccc2)CCCC1 (stereo unspecified) | ? | . | . | . | . | .
COC(=O)c1ccccc1NC(=O)COC(=O)CO/N=C(\C)c1ccc2c(c1)OCO2 | . | . | . | . | . | ?
CCCCNc1nc(-c2ccccc2)c(C(=O)OCC)cc1C#N | ? | ? | . | ? | . | .

High-throughput results (PubChem BioAssay)
